In PubChem BioAssay (NCI):
Values joined by “and” are separate entries in the source; they are usually repeats but may differ in a detail not shown here. Identical values can stand only once. About 83,000 compounds went through this panel and 20% of them were active in at least one assay; those are over-represented in the sample as a whole.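 A percent growth of 40 corresponds to 60% growth inhibition; 0 means no net growth; -100 means all cells died. Active threshold: below 10.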 Active and inactive are the calls of the source.

system: COLO 205 colon; test: NCI-60 one-dose screen, 48 h (100 = growth as untreated, 0 = no growth, -100 = all killed); settings: 10 µM unless noted

SMILES | growth
CN(Cc1ccccc1)c1nc(Cl)c(C2CC(c3ccc(F)cc3)=NN2C=O)s1 (stereo unspecified) | 99.7% (inactive)
CCOC(=O)c1ccc(Nc2ncnc3c2cnn3-c2cccc(F)c2)cc1 | 113% (inactive)
Cc1ccc2nc3ccccc3c(NCc3ccc(Cl)cc3)c2c1 | -53.3% (active)
O=S(=O)(Nc1cc(Sc2cccc3cccnc23)c(O)c2ccccc12)c1ccc(F)cc1 | -64.6% (active)
CCCCC1COc2cccc3c2N1C=C/C3=C\C(=O)N(C)c1cccc(Cl)c1 (stereo unspecified) | 100% (inactive)
Cc1ccc(-c2nc3nc(-c4ccc(Cl)cc4)nc(N4CCCNCC4)c3o2)cc1 | -66.4% (active)
COc1cc(NS(=O)(=O)C(C)C)cc(-c2cc(-c3ccc(N4CCNCC4)cc3)cnc2N)c1 | 84.4% (inactive)
COCCn1cc(-c2csc(-c3cn(C)c4ccc(F)cc34)n2)c2cccnc21 | 61.6% (inactive)
COc1ccc(NC(=O)Nc2ccccc2CNc2nc(Nc3ccc(OCCN4CCCC4)cc3)ncc2Cl)cc1 | 1.65% (active)
COc1cc(CNC(=O)CCCC/C=C/C(C)C)ccc1O | 101% (inactive) and 111% (inactive)
CC(Sc1ccccc1)C(=O)O (stereo unspecified) | 143% (inactive)
Cc1ccc(-c2nc3nc(-c4ccccc4)nc(N4CCCNCC4)c3o2)cc1 | -86.9% (active)
CCCCn1c(C(=O)c2c[nH]c3ccccc23)n[nH]c1=S | 106% (inactive)
O=C1C(=C(O)c2ccccc2)C(=O)c2ccccc21 | 121% (inactive)
COc1ccc(-c2c[nH]c(C(=O)O)c2-c2cc(OC)c(OC)c(OC)c2)cc1 | 14.7% (inactive)
O=C(Nc1ccc2ccccc2c1)c1cc2ccccc2cc1O | 110% (inactive)
N=C(N)SCc1c2ccccc2c(CSC(=N)N)c2ccccc12 | 66.1% (inactive)
NNCCc1ccccc1 | 96.5% (inactive) and 103% (inactive)
Brc1ccc(/C=C(/C2=NCCN2)n2ccc3ccccc32)cc1 | 64.8% (inactive)

SMILES | growth
C=C(c1ccc(C(=O)O)cc1)c1cc2c(cc1C)C(C)(C)CCC2(C)C | 135% (inactive) and 118% (inactive)
N=C(N)c1ccc(-c2ccc(-c3ccc(Cl)c(Cl)c3)s2)cc1 | -17.9% (active)
C=C(CN1CC=CCC1)[C@@H]1CC[C@]2(COC(C)=O)CC[C@]3(C)[C@H](CC[C@@H]4[C@@]5(C)CC[C@H](O)C(C)(C)[C@@H]5CC[C@]43C)[C@@H]12 | 105% (inactive)
O=[N+]([O-])c1cc(C(F)(F)F)ccc1Sc1ccc(C(F)(F)F)cc1[N+](=O)[O-] | 123% (inactive)
CCn1cc(C(=O)NN=C2CCCC2)c(=O)c2ccc(C)nc21 | 104% (inactive)
O=C(Nc1ccc(Cl)c(Cl)c1)Nc1ccc(Cl)c(Cl)c1 | -86.9% (active) and 17.1% (inactive)
Cn1c(=O)c2c(nc(Nc3cc(=O)[nH]c(=O)[nH]3)n2Cc2ccccc2)n(C)c1=O | -2.38% (active)
CCOC(=O)c1c(-c2ccc(OC)cc2)c(C#N)c2c(C#N)c(N)nn2c1N | 18.6% (inactive)
COc1cc(/C=N/NC(=O)CCN2c3ccccc3Sc3ccccc32)cc(OC)c1OC | 105% (inactive)
O/N=C(/c1ccccc1)c1ccc2c3c(cccc13)CC2 | 117% (inactive) and 103% (inactive)
COc1cc(-c2nc3occn3c2-c2ccnc(NCCCNS(=O)(=O)c3ccc(O)cc3)n2)ccc1F | 45% (inactive)
CN(C)c1ccc2nc3ccc(=O)cc-3sc2c1 | -10.2% (active) and 5.66% (active)
ON=C1CCCCCCCC1 | 102% (inactive) and 112% (inactive)
[Cu+].[NH-][C@H]1C[N-]C(=O)[C@H]([C@H]2CCN=C(N)N2)[N-]C(=O)/C(=C\NC(N)=O)[N-]C(=O)[C@H](CNC(=O)C[C@@H](N)CCCN)[N-]C(=O)[C@H](CO)[N-]C1=O | 111% (inactive)
CC(C)=CCc1cc(O)c(O)c2oc3cc(O)cc(O)c3c(=O)c12 | 91.7% (inactive)
Cc1ccc(S(=O)(=O)OC[C@@]2(C)CC[C@]3(C)CC[C@]4(C)C(=CC[C@@H]5[C@@]6(C)CCCNC(C)(C)[C@@H]6CC[C@]54C)[C@@H]3C2)cc1 | -82.6% (active)
COc1cc(C=O)ccc1Oc1ccc([N+](=O)[O-])cc1[N+](=O)[O-] | 108% (inactive)
COc1cc2ncnc(Nc3ccc(F)c(Cl)c3)c2cc1OCC(=O)N1CCCCC1 | 96% (inactive)
CCN1C(=S)N(CC)C2C1NC(=S)N2/N=C/C=C/c1ccccc1 (stereo unspecified) | 33.4% (inactive)

system: DU-145 prostate; test: as above; settings: 10 µM unless noted

SMILES | growth
CN(Cc1ccccc1)c1nc(Cl)c(C2CC(c3ccc(F)cc3)=NN2C=O)s1 (stereo unspecified) | 104% (inactive)
CCOC(=O)c1ccc(Nc2ncnc3c2cnn3-c2cccc(F)c2)cc1 | 106% (inactive)
Cc1ccc2nc3ccccc3c(NCc3ccc(Cl)cc3)c2c1 | 51.4% (inactive)
O=S(=O)(Nc1cc(Sc2cccc3cccnc23)c(O)c2ccccc12)c1ccc(F)cc1 | -25.4% (active)
CCCCC1COc2cccc3c2N1C=C/C3=C\C(=O)N(C)c1cccc(Cl)c1 (stereo unspecified) | 103% (inactive)
Cc1ccc(-c2nc3nc(-c4ccc(Cl)cc4)nc(N4CCCNCC4)c3o2)cc1 | -21.9% (active)
COc1cc(NS(=O)(=O)C(C)C)cc(-c2cc(-c3ccc(N4CCNCC4)cc3)cnc2N)c1 | 90.8% (inactive)
COCCn1cc(-c2csc(-c3cn(C)c4ccc(F)cc34)n2)c2cccnc21 | 69.9% (inactive)
COc1ccc(NC(=O)Nc2ccccc2CNc2nc(Nc3ccc(OCCN4CCCC4)cc3)ncc2Cl)cc1 | 18% (inactive)
COc1cc(CNC(=O)CCCC/C=C/C(C)C)ccc1O | 112% (inactive) and 120% (inactive)
CC(Sc1ccccc1)C(=O)O (stereo unspecified) | 107% (inactive)
Cc1ccc(-c2nc3nc(-c4ccccc4)nc(N4CCCNCC4)c3o2)cc1 | -25.5% (active)
CCCCn1c(C(=O)c2c[nH]c3ccccc23)n[nH]c1=S | 104% (inactive)
O=C1C(=C(O)c2ccccc2)C(=O)c2ccccc21 | 104% (inactive)
COc1ccc(-c2c[nH]c(C(=O)O)c2-c2cc(OC)c(OC)c(OC)c2)cc1 | 49% (inactive)
O=C(Nc1ccc2ccccc2c1)c1cc2ccccc2cc1O | 13.3% (inactive)
N=C(N)SCc1c2ccccc2c(CSC(=N)N)c2ccccc12 | 63.9% (inactive)
NNCCc1ccccc1 | 122% (inactive) and 108% (inactive)
Brc1ccc(/C=C(/C2=NCCN2)n2ccc3ccccc32)cc1 | 63.1% (inactive)

SMILES | growth
C=C(c1ccc(C(=O)O)cc1)c1cc2c(cc1C)C(C)(C)CCC2(C)C | 94.4% (inactive) and 92.3% (inactive)
N=C(N)c1ccc(-c2ccc(-c3ccc(Cl)c(Cl)c3)s2)cc1 | -88.9% (active)
C=C(CN1CC=CCC1)[C@@H]1CC[C@]2(COC(C)=O)CC[C@]3(C)[C@H](CC[C@@H]4[C@@]5(C)CC[C@H](O)C(C)(C)[C@@H]5CC[C@]43C)[C@@H]12 | 102% (inactive)
O=[N+]([O-])c1cc(C(F)(F)F)ccc1Sc1ccc(C(F)(F)F)cc1[N+](=O)[O-] | 64.4% (inactive)
CCn1cc(C(=O)NN=C2CCCC2)c(=O)c2ccc(C)nc21 | 109% (inactive)
O=C(Nc1ccc(Cl)c(Cl)c1)Nc1ccc(Cl)c(Cl)c1 | -94.8% (active) and 21.1% (inactive)
Cn1c(=O)c2c(nc(Nc3cc(=O)[nH]c(=O)[nH]3)n2Cc2ccccc2)n(C)c1=O | 2.17% (active)
CCOC(=O)c1c(-c2ccc(OC)cc2)c(C#N)c2c(C#N)c(N)nn2c1N | 56.1% (inactive)
COc1cc(/C=N/NC(=O)CCN2c3ccccc3Sc3ccccc32)cc(OC)c1OC | 97.4% (inactive)
O/N=C(/c1ccccc1)c1ccc2c3c(cccc13)CC2 | 107% (inactive) and 105% (inactive)
COc1cc(-c2nc3occn3c2-c2ccnc(NCCCNS(=O)(=O)c3ccc(O)cc3)n2)ccc1F | 110% (inactive)
CN(C)c1ccc2nc3ccc(=O)cc-3sc2c1 | 35.7% (inactive) and 51.2% (inactive)
ON=C1CCCCCCCC1 | 107% (inactive) and 103% (inactive)
[Cu+].[NH-][C@H]1C[N-]C(=O)[C@H]([C@H]2CCN=C(N)N2)[N-]C(=O)/C(=C\NC(N)=O)[N-]C(=O)[C@H](CNC(=O)C[C@@H](N)CCCN)[N-]C(=O)[C@H](CO)[N-]C1=O | 112% (inactive)
CC(C)=CCc1cc(O)c(O)c2oc3cc(O)cc(O)c3c(=O)c12 | 55.8% (inactive)
Cc1ccc(S(=O)(=O)OC[C@@]2(C)CC[C@]3(C)CC[C@]4(C)C(=CC[C@@H]5[C@@]6(C)CCCNC(C)(C)[C@@H]6CC[C@]54C)[C@@H]3C2)cc1 | -90.7% (active)
COc1cc(C=O)ccc1Oc1ccc([N+](=O)[O-])cc1[N+](=O)[O-] | 110% (inactive)
COc1cc2ncnc(Nc3ccc(F)c(Cl)c3)c2cc1OCC(=O)N1CCCCC1 | 53.8% (inactive)
CCN1C(=S)N(CC)C2C1NC(=S)N2/N=C/C=C/c1ccccc1 (stereo unspecified) | 30.6% (inactive)
